The whole screen tested about 5,500 compounds, of which about 2,000 (36%) were called active. Roughly 18% stayed inconclusive and do not appear here. No stated cut-off is given here; in the data, active means normalized growth mostly below about 0.91 (no sharp cut-off); inconclusive means no clear call, values can overlap the other calls; inactive means mostly above about 0.92. The list shows a part of the results.
Assay: chemical genetic growth profiling, strain panel (AID 1159580);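 further: tested at 20 µM; growth read once vehicle control cultures reached saturation at 30 °C; 1 = growth at the plate median or of vehicle wells; lower values mean less growth of the strain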
Details: S. cerevisiae deletion strains, growth OD
[1] = locus YAL040C, strain CLN3, active compounds read low
[2] = locus YCL061C, strain MRC1 (second series), active compounds read low
[3] = locus YDR363W, strain ESC2, active compounds read low
[4] = locus YER002W, strain NOP16, active compounds read low
[5] = locus YJR075W, strain HOC1, active compounds read low
[6] = locus YNL153C, strain GIM3, active compounds read low
[7] = locus YNL175C, strain NOP13, active compounds read low
[8] = locus YNL197C, strain WHI3, active compounds read low
[9] = locus YNL224C, strain SQS1, active compounds read low
[10] = locus YOR083W, strain WHI5 (second series), active compounds read low

Measured: normalized growth

O=C(OC1CCN(CCCl)CC1)C(c1ccccc1)c1ccccc1
inactive: [1] 0.993 | [2] 0.988 | locus YDR150W, strain NUM1, active compounds read low 0.986 | [3] 0.986 | [4] 1 | locus YGR078C, strain PAC10, active compounds read low 0.994 | [5] 0.995 | locus YNL128W, strain TEP1, active compounds read low 0.997 | [6] 0.969 | [7] 1.01 | [8] 1.03 | [9] 0.99 | [10] 0.996 | locus YPL241C, strain CIN2, active compounds read low 0.99

CCCCN1CCC(n2c(=O)[nH]c3ccccc32)CC1
inactive: [1] 1.01 | [2] 1.01 | [3] 1.02 | [4] 0.994 | locus YGR229C, strain SMI1, active compounds read low 1.01 | [5] 1.02 | locus YMR263W, strain SAP30, active compounds read low 1 | [6] 0.952 | [7] 1.01 | [8] 1.03 | [9] 0.988 | [10] 1.01

Reference: PubChem BioAssay AID1159580 (chemical genetic matrix, 2015)
